This is a sample that favours compounds with a hit; in the whole collection about 6% have one here.
D3 antag: antagonists of human D3 dopamine receptor; P35462; D3R cells, DiscoveRx beta-arrestin luminescence, antagonist mode; stronger effect = lower value; max response, negative = inhibition, %; hit rate 2.5% among 360,000; AID 652054; in the data active means max response below about -50%; inconclusive means no clear call, values can overlap the other calls
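Cells expressing the human receptor were seeded at 1500 cells/well, incubated overnight at 37 degrees C in 5% CO2, then exposed to library compounds with dopamine controls for 90 minutes at 37 degrees C before luminescent detection.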
DRD3 agonist: agonists of human D3 dopamine receptor; P35462; D3R DiscoveRx beta-arrestin cells, luminescence, 90 min; max activation, %; hit rate 0.58% among 410,000; in the data active means max activation above about 30%
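Cells at 1500/well, incubated overnight, then treated with pinned compounds (dopamine as control) for 90 min at 37 degrees C. DiscoveRx reagent added for 30 - 60 minutes at room temperature; luminescence read.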
D1 antagonist: human D1 dopamine receptor antagonism; HEK293 TREx D1 cells, calcium flux, dopamine EC80; stronger effect = lower value; activity change, negative = inhibition, % at 10 µM; hit rate 3.2% among 360,000; AID 504652; in the data active means activity change below about -30%
Target sequence (P21728 whole entry, looked up): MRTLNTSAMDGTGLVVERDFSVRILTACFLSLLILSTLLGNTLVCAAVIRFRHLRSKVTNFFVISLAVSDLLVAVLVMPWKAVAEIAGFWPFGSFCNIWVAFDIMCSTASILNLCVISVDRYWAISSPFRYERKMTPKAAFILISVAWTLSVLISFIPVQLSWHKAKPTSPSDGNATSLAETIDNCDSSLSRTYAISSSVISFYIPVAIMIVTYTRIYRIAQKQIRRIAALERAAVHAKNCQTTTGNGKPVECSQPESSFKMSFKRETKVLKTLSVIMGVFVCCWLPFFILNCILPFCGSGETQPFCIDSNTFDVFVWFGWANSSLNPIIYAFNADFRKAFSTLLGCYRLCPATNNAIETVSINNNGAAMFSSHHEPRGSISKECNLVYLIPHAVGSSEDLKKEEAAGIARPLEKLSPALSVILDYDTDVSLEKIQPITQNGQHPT
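Tetracycline-induced HEK293 Trex D1 cells, force-coupled to calcium, dye-loaded; compounds added and read 180 s, then EC80 dopamine added and calcium flux tracked kinetically another 180 s.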
D1 agonist: human D1 receptor agonism | P21728 | HEK293 T-REx D1 cells, calcium flux, agonist mode | activation, % at 2 µM | hit rate 1% among 360,000 | AID 504660; in the data active means activation above about 30%
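Tetracycline-induced HEK293 TREx D1 cells, force-coupled to calcium signalling, were dye-loaded with a no-wash calcium kit. Compound was pin-added after a 10 s baseline. Fluorescence was read kinetically at 1 cycle/s for 180 s, with calcium rises flagged as agonism.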
D1 potentiator: potentiators of human D1 dopamine receptor; AID 504651; HEK293 TREx D1 cells, calcium flux, dopamine EC20 potentiation; hit rate 0.036% among 360,000; P21728; potentiation, % at 10 µM; in the data active means potentiation above about 30%
Numbers stand for hits; i = inactive; ? = inconclusive; nt = no result shown; ! = repeats disagree.

SMILES | D3 antag | DRD3 agonist | D1 antagonist | D1 agonist | D1 potentiator
NC(=O)C1CCN(c2nc(-c3ccc(Br)cc3)cs2)CC1 | i | i | -46! | i | i
c1ccc(Nc2nc(N3CCCCC3)nc(N3CCNCC3)n2)cc1 | ? | i | i | 42 | i
CC(=O)Nc1cccc(NC(=O)C(=O)NCCc2sc(-c3ccccc3)nc2C)c1 | nt | i | -40 | i | i
CN(C(=O)CC1C(=O)NCCN1Cc1ccoc1)C1CCOCC1 (centres undefined) | i | i | i | i | i
O=C(c1ccc(F)cc1)n1nc(-c2cccnc2)nc1NCc1ccc(F)cc1 | nt | i | i | i | i
Cc1cc2[nH]c(=O)c(=O)[nH]c2cc1S(=O)(=O)N1CCN(c2cccc(C(F)(F)F)c2)CC1 | i | i | -62.2! | i | i
CC(=O)N(CCOc1ccccc1)CCOc1ccccc1 | i | i | nt | nt | nt
CCc1ccc(NC(=O)CC2C(=O)N(c3ccc(F)cc3)C(=O)N2Cc2ccc(F)cc2)cc1 (centres undefined) | nt | i | -31 | i | i
COc1cccc(CNC(=O)Nc2ccc3c(c2)N(C)C(=O)c2ccccc2S3)c1 | nt | i | i | i | i
NC(=O)CC[C@@H]1NC(=O)[C@@H]2CCCN2C(=O)c2cc([N+](=O)[O-])cc(I)c2NCCC[C@@H](C(=O)NC(CC(=O)O)C(N)=O)NC1=O (some centres undefined) | i | i | i | i | i
CC(C)Cc1nnc(NC(=O)Cc2cccs2)s1 | i | i | -50 | i | i
COc1ccc(Cl)cc1NC(=O)c1c(NCc2cccnc2)sc2c1CCC(C)C2 (centres undefined) | nt | i | i | i | i
COc1ccc(-c2nc3n(n2)C(c2ccccc2OC)C(C(=O)Nc2cccnc2)=C(C)N3)cc1 (centres undefined) | nt | i | i | i | i
CC1CCC(N2CCN(S(=O)(=O)Cc3ccccc3)CC2)CC1 (centres undefined) | i | i | i | i | i
Cc1ccc(-n2nc(C)c3c(C)cc(=O)n(CC(=O)NCc4ccc(OC(C)C)cc4)c32)cc1 | nt | i | i | i | i
CCOc1ccc(C(C)NC(=O)Nc2ccc(F)cc2F)cc1 (centres undefined) | i | i | -77 | i | i
O=C(CSc1nc(O)c(-c2ccccc2)c(=O)[nH]1)N1CCOCC1 | i | i | i | i | i
COc1ccc(OCCN2CCN(C(=O)c3ccc(OC)cc3)CC2)cc1 | i | 92 | i | i | i
COCc1nnc(NC(=O)c2ccc(S(=O)(=O)N(C)c3ccccc3)cc2)o1 | -56 | i | i | i | i
CC(NC(=O)CN1CCN(c2ncccn2)CC1)c1ccc(F)cc1 (centres undefined) | i | i | i | i | i
O=C(CN1CCCc2ccccc21)N1CCc2ccccc21 | i | i | i | i | i
CCOc1ccc(C(=O)/C=C/c2ccc(SC)cc2)cc1 | i | i | -30 | i | i
O=C1CC(c2ccccc2)=NN1c1nc(-c2ccccc2)cs1 | i | 47 | i | i | i
CCCCN1CC(c2nc3ccccc3n2CCCCOc2c(C)cccc2C)CC1=O (centres undefined) | nt | i | i | i | i
Cc1ccc(CNC(=O)c2c(-c3ccccc3F)noc2C)o1 | nt | i | i | i | i
SMILES | D3 antag | DRD3 agonist | D1 antagonist | D1 agonist | D1 potentiator
CC(C)c1ccc(NS(=O)(=O)c2ccc3nc(-c4ccccc4)[nH]c3c2)cc1 | nt | i | i | i | i
CN1/C(=C\C=N\O)C(C)(C)c2ccccc21 | i | i | i | i | i
CCOc1ccc(CCNC(=O)CN2C(=O)CCSc3ccccc32)cc1 | i | i | i | i | i
CC(=O)Nc1ccc(/C=N/N2C(=O)NC(C)(c3ccc(OC(F)F)cc3)C2=O)cc1 (centres undefined) | i | i | -50 | 96 | i
Cc1ccccc1NC(=O)CSc1nc(-c2cccs2)nc2cc(=O)[nH]n12 | nt | i | -37 | i | i
Cc1nc2[nH]onc2c2nccc(=O)c12 | ? | i | -38.6 | i | i
CCOC(=O)c1[nH]c(C)c(C(=O)NCc2ccccc2Cl)c1C | nt | i | i | i | i
Cc1ccc(C)c(S(=O)(=O)c2cn(Cc3ccccc3)c3cc(F)c(F)cc3c2=O)c1 | nt | i | i | i | i
O=C(O)COc1ccc(/C=N/Nc2nc(Nc3ccccc3)nc(N3CCCCC3)n2)cc1 | -50 | i | i | i | i
Cc1ccccc1N(C(=O)Cn1nnc(-c2ccc(F)cc2)n1)C(C(=O)NC(C)(C)C)c1ccncc1 (centres undefined) | i | i | -35 | i | i
COc1cc(C(CC(=O)N2CCOCC2)c2c(OC)cc(OC)c3ccc(=O)oc23)cc(OC)c1OC (centres undefined) | i | i | i | i | i
CC1CN(CC(O)COc2ccccc2C(C)(C)C)CC(C)O1 (centres undefined) | i | i | -31 | 124 | i
CC(C)(C)c1ccccc1OCCOCCNCc1ccccc1 | -78 | i | i | 36 | i
COc1ccc(C2CC(c3cccs3)=NN2c2ccc(C=O)cc2)cc1 (centres undefined) | i | i | -62 | 244 | i
Cc1cc(C)nc(SCCCNCc2ccc(Br)cc2)n1 | -94.5 | i | i | 35.6 | i
CN(Cc1ccccc1)C(=O)c1[nH]cnc1C(=O)NCc1ccccc1 | i | i | nt | i | i
Cc1ccc(Nc2c(-c3ccc(N(C)C)cc3)nc3ccccn23)cc1 | nt | i | -30 | i | i
Cc1cn2c(=O)cc(COC(=O)c3ccc(NC(=O)c4ccc(C(C)(C)C)cc4)cc3)nc2s1 | nt | i | i | i | i
CCOC(=O)C1=C(O)C(=O)N(c2ccc(S(N)(=O)=O)cc2)C1c1ccc(Br)cc1 (centres undefined) | i | i | i | i | i
O=C(Oc1ccc(Nc2ncnc3ccccc23)cc1)c1cccnc1 | i | i | -47 | i | i
CCn1c(CN2CCCCC2)nc2cc(NC(=O)COc3ccccc3C(C)(C)C)ccc21 | nt | i | i | i | i
CCc1ccc(CNC(=O)c2ccc3c(c2)nc2n3CCCCC2)cc1 | nt | i | i | i | i
O=C(O)c1ccc(Nc2ncnc3ccccc23)cc1 | i | i | i | i | i
Cc1ccc(NC(=O)CSCC(=O)Nc2cc(C(F)(F)F)ccc2N2CCOCC2)cc1 | i | i | -34 | i | i
C=CCn1c(SCCCC)nc(O)cc1=O | i | i | i | 79 | i
SMILES | D3 antag | DRD3 agonist | D1 antagonist | D1 agonist | D1 potentiator
COc1ccc(OC)c(S(=O)(=O)N2CCN(c3ccccn3)CC2)c1 | -104 | i | i | i | i
CN(C)c1ccc(/C=C2\C(=N)N3N=C(CC(=O)N4CCCC4)SC3=NC2=O)cc1Br | i | i | i | i | i
O=C(Nc1ccc(Br)cc1F)c1ccc2nsnc2c1 | i | i | -33 | i | i
Cn1cnc(C(=O)N2CCN(C(=O)OC(C)(C)C)CC2)c1C(=O)N1CCN(C(=O)OC(C)(C)C)CC1 | i | i | i | i | i
Cc1ccc(-c2ccc(=O)n(CC(=O)NCCc3ccccc3)n2)cc1 | nt | i | i | i | i
c1ccc(Nc2nc(N3CCCCC3)nc(N3CCCCC3)n2)cc1 | i | i | i | i | i
COC(=O)c1ccc(NS(=O)(=O)c2ccc3[nH]c(=O)oc3c2)cc1 | i | i | -30.2 | i | i
Nc1c(NC/C=C\COc2cc(CN3CCCCC3)ccn2)c(=O)c1=O | nt | i | nt | nt | nt
O=C(Nc1ccc(OCC(F)(F)C(F)F)cc1)c1ccncc1 | i | i | -32 | i | i
